Most compounds without a hit are left out; they make up all but 2.8% or so of the library.
S16 viability = S16 Schwann cell cytotoxicity | AID 1508642 | S16 Pmp22-F2sN Schwann cells viability, CellTiter-Glo, 24 h | Potency, µM (series often up to 57.5 µM), without a hit: at the highest dose activity change, negative = cytotoxicity, hits mostly cytotoxic | hit rate 0.48% among 43,000; also: potency is read from the fitted curve at half-maximal effect; % is scaled to controls: 0 for no effect and ±100 for the full control effect; nearly all actives have a fitted effect of over 65% in size
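Seed 500-1,000 S16 Pmp22-F2sN cells per well in phenol-red-free DMEM with 10% heat-inactivated FBS; pin-add 23 nL compound; incubate 24 h at 37C; add CellTiter-Glo, wait 15 min protected from light; read luminescence.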
mTORC1 inh = inhibitors of mTORC1 signaling in Tsc2-/- p53-/- MEF cells. Tsc2-/- p53-/- MEF, phospho-rpS6 immunofluorescence/PI, 24 h. Potency, µM (titrated, usually from 38.3 µM), without a hit: at the highest dose activity change, negative = inhibition, actives largely listed as inhibitors. hit rate 0.78% among 44,000;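 also: potency is read from the fitted curve at half-maximal effect; plate controls were DMSO for no effect and rapamycin for full effect; nearly all actives have a fitted effect of over 50% in size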
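Readout is phospho-S6 Alexa 488 signal normalized to PI per well, reported as % active cells with thresholds set from rapamycin (7.5 nM) and DMSO controls. Cells: Tsc2-/-, p53-/- MEFs, 24 hrs compound at 37 C; PI cell number serves as viability.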
PMP22 txn = modulates PMP22 transcription in S16 Schwann cells | AID 1508649 | hit rate 2% among 43,000 | Potency, µM (top dose mostly 57.5 µM), for the others: top-dose activity change, negative = inhibition, most hits filed as inhibitors | S16 Pmp22-F2sN Schwann cells (luciferase reporters placed in the Pmp22 gene), FLuc/NLuc coincidence luminescence, 24 h; active = clear falling dose curves in both reporters; inconclusive = both reporters move, but less clearly or upward; inactive = either reporter flat; the % is the NLuc reporter signal; also: potency is read from the fitted curve at half-maximal effect; % is scaled to controls: 0 for no effect and ±100 for the full control effect
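S16 Schwann cells carrying FLuc/NLuc coincidence reporter in the Pmp22 3' UTR treated with compound 24 h at 37C; FLuc then NLuc luminescence read sequentially by dual-luciferase reagents.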
GALC G270D act = galactocerebrosidase G270D activity enhancement, cell-based. P54803. 145M-Twi-hGALC-G270D cells (Twitcher mouse brain line with human GALC G270D), HMU-beta-Gal fluorescence, 48 h. Potency, µM (titrated, usually from 57.5 µM), hits mostly activators. hit rate 0.1% among 45,000; also: potency is read from the fitted curve at half-maximal effect; 0% is about no effect; nearly all actives have a fitted effect of over 65% in size
Target sequence (P54803 whole entry G286D): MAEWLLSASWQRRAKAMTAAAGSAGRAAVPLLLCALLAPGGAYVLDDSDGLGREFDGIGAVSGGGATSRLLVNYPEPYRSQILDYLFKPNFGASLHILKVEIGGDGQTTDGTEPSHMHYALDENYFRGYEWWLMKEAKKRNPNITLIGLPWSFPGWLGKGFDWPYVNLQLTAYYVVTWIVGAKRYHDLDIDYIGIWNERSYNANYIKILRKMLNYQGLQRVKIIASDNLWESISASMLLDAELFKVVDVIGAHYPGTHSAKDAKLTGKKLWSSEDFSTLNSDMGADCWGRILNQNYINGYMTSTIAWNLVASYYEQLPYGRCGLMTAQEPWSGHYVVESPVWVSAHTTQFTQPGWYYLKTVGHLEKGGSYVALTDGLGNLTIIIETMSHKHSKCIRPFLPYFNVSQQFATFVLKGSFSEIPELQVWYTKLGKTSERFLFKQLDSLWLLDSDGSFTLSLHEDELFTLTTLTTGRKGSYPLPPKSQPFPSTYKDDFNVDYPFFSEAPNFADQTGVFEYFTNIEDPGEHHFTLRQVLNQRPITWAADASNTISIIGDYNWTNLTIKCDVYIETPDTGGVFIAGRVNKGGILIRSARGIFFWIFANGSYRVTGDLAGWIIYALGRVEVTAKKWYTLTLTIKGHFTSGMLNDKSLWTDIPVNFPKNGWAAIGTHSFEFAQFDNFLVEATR
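Mutant human GALC (G270D), stably expressed in a Twitcher mouse brain cell line lacking endogenous GALC, is measured in live-treated cells via 6-hexadecanoylamino-4-methylumbelliferyl-β-galactoside hydrolysis (0.1 mM final, pH 5.2) with fluorescent detection.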
NLuc sat counter = inhibits NanoLuc at saturating substrate, PMP22 counter-screen | shares compounds with PMP22 txn | Secreted NLuc enzyme (filtered S16 cell medium), Nano-Glo luminescence | Potency, µM (doses to about 57.5 µM), for the others: at the top dose activity change, negative = inhibition, actives largely listed as inhibitors | hit rate 4% among 690; also: potency is read from the fitted curve at half-maximal effect; % is scaled to controls: 0 for no effect and ±100 for the full control effect
NLuc Km counter = inhibits NanoLuc under Km conditions, PMP22 counter-screen | hit rate 5% among 690 | secreted NLuc enzyme, coelenterazine luminescence, Km conditions | shares compounds with PMP22 txn | Potency, µM (highest dose often 57.5 µM), for the others: at the top dose activity change, negative = inhibition, hits mostly inhibitors; also: potency is read from the fitted curve at half-maximal effect; % is scaled to controls: 0 for no effect and ±100 for the full control effect
FLuc ctr PMP22 = firefly luciferase enzyme inhibition artifact for PMP22 screen; shares compounds with PMP22 txn; purified P. pyralis FLuc, luminescence, 10 min; Potency, µM (highest dose often 57.5 µM), inactives show at the top dose activity, negative = inhibition, actives largely listed as inhibitors; 690 tested, under 10 active; also: % of control where 0% means no effect
S16 F2sN tox cnf = S16 Schwann cell cytotoxicity, confirmatory; shares compounds with PMP22 txn; S16 Schwann cells viability, CellTiter-Glo ATP luminescence, 24 h; Potency, µM (highest dose often 57.5 µM), inactives show at the highest dose activity change, negative = viability loss, most hits filed as cytotoxic; hit rate 7% among 690; also: potency is read from the fitted curve at half-maximal effect; % is scaled to controls: 0 for no effect and ±100 for the full control effect
PMP22 txn cnf = confirmation of modulators of PMP22 gene transcription in S16 cells; shares compounds with PMP22 txn; S16 Schwann cells Pmp22-F2sN, dual luciferase, 24 h; Potency, µM (doses to about 57.5 µM), inactives show top-dose activity change, negative = inhibition, hits mostly inhibitors; hit rate 22% among 690; AID 1508646; active = clear falling dose curves in both reporters; inconclusive = both reporters move, but less clearly or upward; inactive = either reporter flat; the % is the FLuc reporter signal; also: potency is read from the fitted curve at half-maximal effect
PMP22 HiBiT cnf = rat PMP22 protein level modulation, confirmatory; Potency, µM (top dose mostly 27.9 µM), for the others: at the highest dose activity change, negative = inhibition, usual class: inhibitors; shares compounds with PMP22 txn; 95 tested, under 10 active; S16 Schwann cells Pmp22-HiBiT, luminescence, 48 h; AID 1508647
Numbers without * were called inactive; i = inactive; ? = inconclusive; . = not tested or not shown. Unless noted, calls follow the shape of the dose curve; as a rule, active = well fitted curve in the direction sought with a large enough effect; inconclusive = small, poorly fitted or top-dose-only effect, or another doubt; inactive = no such curve, though single readings can be large; an effect the other way counts as inactive or inconclusive.

SMILES	S16 viability	mTORC1 inh	PMP22 txn	GALC G270D act	NLuc sat counter	NLuc Km counter	FLuc ctr PMP22	S16 F2sN tox cnf	PMP22 txn cnf	others
COc1cc(C(=O)OC(COCCC(C)C)CN2CCOCC2)cc(OC)c1OC (stereo not given)	.	.	.	i	.	.	.	.	.
CCn1cc2nc(SCc3cc(C)ccc3C)n(CCc3ccccc3)c(=O)c2n1	?	4.9%	?	i	.	.	.	.	.
Cc1ccc(CN(Cc2cccn2-c2nnc(N3CCCC3=O)s2)C(=O)Nc2ccccc2C(F)(F)F)cc1	?	0.0%	18.9µM*	i	?	?	-0.3%	-2.5%	-22.3%
COc1ccc(NCc2cc3cc4c(cc3n(CC(=O)Nc3ccc(F)cc3F)c2=O)OCO4)cc1	-25.3%	-4.7%	17.9µM*	?	?	-3.2%	3.9%	5.0%	-7.6%
CCN1CCOC(=O)C1CC(=O)Nc1cccc(OC)c1 (stereo not given)	?	20.7µM*	12.7µM*	i	-6.2%	-1.5%	5.9%	?	?
O=C(Cn1c(=O)n(Cc2ccccc2)c(=O)c2sc3ccccc3c21)Nc1ccc(F)cc1	?	-11.1%	14.2µM*	i	-12.8%	3.1%	1.2%	?	?
O=C(CCOc1ccccc1)N(Cc1cccnc1)c1nc2ccc(F)cc2s1	25.1µM*	-7.6%	13.4µM*	i	?	?	-15.0%	-6.4%	-11.9%
CCN(CC)c1ccc(NS(=O)(=O)c2ccc(-c3cnc(C4CC4)o3)cc2)c(C)c1	1.78µM*	0.0%	?	i	.	.	.	.	.
CCOc1c(Br)cc(C2CC(=O)Nc3cc4c(cc32)OCO4)cc1OC (stereo not given)	?	14.7µM*	?	i	.	.	.	.	.
COc1ccc(-c2nn(C)c3sc(C(=O)N4CCN(c5cccc(C)c5C)CC4)cc23)cc1OC	-2.8%	7.2%	-15.8%	i	.	.	.	.	.
Cc1cc(C)cc(NC(=O)c2ccc3oc(=O)c(S(=O)(=O)c4ccc(F)cc4)cc3c2)c1	-15.0%	-9.2%	11.2µM*	i	2.7%	6.0%	1.8%	-3.2%	-19.6%
CCCSc1oc(-c2cccs2)nc1S(=O)(=O)c1ccc(C)cc1	3.3%	0.2%	-11.0%	i	.	.	.	.	.
COc1ccc(C(=O)N(c2ccc(C)cc2)S(=O)(=O)c2ccc(C)cc2)cc1	?	-16.4%	?	i	.	.	.	.	.
Cc1ccc(NS(=O)(=O)c2cc(Br)cc3c2N(C(=O)C2CC2)CC3)cc1C	?	-12.5%	8.91µM*	i	?	-7.4%	-0.6%	?	?
Cc1ccc(CSc2nc3ccc(NC(=O)COc4ccc(F)cc4)cc3s2)cc1	6.5%	-1.0%	-8.3%	i	.	.	.	.	.
CCc1ccc(CNC(=O)c2nn(-c3ccc(C)cc3)c(=O)c3c2c2ccccc2n3C)cc1	0.1%	-0.9%	2.77µM*	i	-4.6%	2.1%	1.4%	?	?
COc1ccc(CN(C(=O)Nc2cc(C)ccc2C)C2CCN(C(C)=O)CC2)cc1	-3.3%	-4.7%	2.1%	i	.	.	.	.	.
Cc1ccc(-c2cn3c(n2)sc2cc(C(=O)NCCCN4CCCCCC4)ccc23)cc1	?	-0.4%	?	i	.	.	.	.	.
CN1Cc2cc(C(=O)N3CCC(C4CCNCC4)CC3)ccc2N[C@@H](CC(=O)O)C1=O	.	.	.	i	.	.	.	.	.
O=C(CCS(=O)(=O)c1nc(-c2cccs2)cc(C(F)(F)F)n1)Nc1ccc(Br)cc1	?	?	6.45µM*	i	-7.2%	?	-3.0%	?	10.9µM*	PMP22 HiBiT cnf=64.8%
COc1ccc(C(C(=O)NCc2ccccc2)N(C(=O)Cn2nnc3ccccc32)c2ccc(F)cc2)cc1 (stereo not given)	5.1%	-3.6%	11.3µM*	i	-0.5%	2.0%	0.4%	-0.8%	-1.2%
CNC(=O)c1c(I)c(NC(=O)CCCCC(=O)Nc2c(I)c(C(=O)O)c(I)c(C(=O)NC)c2I)c(I)c(C(=O)O)c1I	.	.	.	i	.	.	.	.	.
N#C/C(=C\c1ccc(-c2ccc(F)cc2F)o1)c1nc2ccccc2[nH]1	1.8%	13.1µM*	?	i	.	.	.	.	.
CC(C(O)c1ccccc1)N(C)CCOC(c1ccccc1)c1ccccc1 (stereo not given)	.	.	.	i	.	.	.	.	.
COC(=O)c1ccc(CSc2nc3c([nH]c4ccccc43)c(=O)n2-c2cccc(Cl)c2)o1	13.2%	-2.4%	17.9µM*	i	?	-18.0%	-0.2%	?	6.11µM*
COc1ccc(NC(=O)c2oc3ccccc3c2NC(=O)Cc2ccc(F)cc2)c(OC)c1	1.9%	?	12.6µM*	i	-4.4%	-1.5%	3.3%	?	?	PMP22 HiBiT cnf=28.5%
Cc1ccc(OCC(=O)Nc2ccc3nc(SCC(=O)N4CCc5ccccc54)sc3c2)cc1	0.3%	-0.2%	2.38µM*	i	-2.9%	-1.6%	-8.0%	-11.3%	7.27µM*	PMP22 HiBiT cnf=?
Cc1ccc(C)c(N2CCN(C(=O)c3ccc(CS(=O)(=O)c4ccc(Br)cc4)o3)CC2)c1	-14.3%	-13.9%	?	i	.	.	.	.	.
Cc1ccc(S(=O)(=O)Nc2cc3c(cc2N2CCOCC2)n(C)c(=O)n3C)c(C)c1	?	1.5%	15µM*	i	-3.7%	-2.9%	5.5%	-8.9%	-45.2%
CCCCOC(=O)c1ccc(Nc2nc3ccc(C(=O)c4ccccc4)cc3n3cnnc23)cc1	-3.2%	2.0%	?	i	.	.	.	.	.

Bioassay records from PubChem.
